# NS1 inh: influenza NS1 inhibition | Potency, µM (highest dose often 46.1 µM), for inactives: at the top dose activity, positive = more growth | 270,000 tested, 0.4% active | AID 2326; calls by dose curve; note: potency is the fitted concentration of half-maximal effect; actives are rising curves; nearly all actives have a fitted effect of over 50% in size
#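 In this qHTS, NS1 from influenza A is expressed in budding yeast, where it slows growth. Cells are switched from glucose to 2% galactose medium (pH 6.0, -URA), treated with compound, and growth recovery is read at OD600.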
# CHX counter: counter-screen hit for Shiga toxin inhibitors, cycloheximide | cell reporter, cycloheximide protein synthesis inhibition counterscreen | max response, % | 300,000 tested, 12% active | AID 2314; in the data active = max response mostly above about 13%, no sharp cut-off; inactive = mostly below about 14%; note: read at 38.3 µM for the half of the compounds with a filed dose; 0% is about no effect
# Pf growth 96h: P. falciparum growth inhibition at 96 hours; P. falciparum luciferase reporter growth, 96 h; Potency, µM (series often up to 28.7 µM), without a hit: top-dose activity change, negative = inhibition, actives largely listed as inhibitors; 320,000 tested, 6.9% active; note: potency is the fitted concentration of half-maximal effect; % is set by controls: 0 for no effect and ±100 for the full control effect
#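 Infected RBCs, 2% Hct / 0.05% parasitemia final; luciferase-reporter P. falciparum; cpd 96 h, 37 C, 5% CO2; luciferase detection reagent; luminescence.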
# Shiga inhibitor: Shiga toxin inhibition. Vero cells, Shiga toxin protein synthesis inhibition reporter. inhibition, % at 38.7 µM. 290,000 tested, 9.2% active. AID 2315; in the data active = inhibition mostly above about 28%, no sharp cut-off; inactive = mostly below about 43%; note: 0% is about no effect
# Pf growth 48h: P. falciparum growth inhibition at 48 hours (one generation); P. falciparum luciferase growth in erythrocytes, 48 h; Potency, µM (titrated, usually from 28.7 µM), inactives show at the highest dose activity change, negative = inhibition, actives largely listed as inhibitors; 310,000 tested, 5.9% active; AID 504832; note: potency is the fitted concentration of half-maximal effect; % is set by controls: 0 for no effect and ±100 for the full control effect
#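 Compounds are pin-transferred into medium, infected erythrocytes (2% hematocrit, 0.1% parasitemia final) are added, and plates sit one parasite generation at 37 C in 5% CO2. Detection reagent is then added and luminescence measured.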
# An asterisk follows results filed as active; ? = inconclusive; . = no result shown. Sampled rows, rich in hits. Any-hit rate of the full collection: about 21%. Unless noted, calls come from the whole dose curve; as a rule, active = well fitted inhibition curve with a large enough effect; inconclusive = small, poorly fitted or top-dose-only effect, or another doubt; inactive = no such curve, though single readings can be large or run the other way.
SMILES,NS1 inh,CHX counter,Pf growth 96h,Shiga inhibitor,Pf growth 48h
CCCCOC(=O)c1ccc(NC(=O)c2c(OC)cccc2OC)cc1,-0.1%,1.3,10.0%,21.3,-11.5%
COc1ccccc1NC(CC(=O)c1ccccc1)C(=O)OCC(=O)c1ccc(Br)cc1 (centres undefined),11.6%,101.7*,113.0%,114.9*,249.7%
O=C(O)/C=C/C(=O)Nc1ccc(S(=O)(=O)Nc2nccs2)cc1,1.5%,-2.8,1.69µM*,-2.9,41.3%
COc1ccc(Cc2noc(-c3ccc([N+](=O)[O-])cc3)n2)cc1OC,-9.8%,-2.9,1.2%,-14.2,2.8%
CC(=O)NC(Cc1ccccc1)C(=O)OCC(=O)c1ccc(Br)cc1 (centres undefined),-15.2%,-2.8,109.5%,10.2,-10.6%
COc1ccc(S(=O)(=O)N2CCCC(C(=O)NCc3ccco3)C2)cc1OC (centres undefined),24.6%,-3.4,16.8%,-2.1,-3.6%
Cn1nnc2cc(NC(=O)Nc3cccc(Cl)c3)ccc21,0.6%,37.5*,2.2%,51.9*,.
CCCCCNC(=O)c1ccc2c(=O)n(CC3CCCO3)c(=O)[nH]c2c1 (centres undefined),2.3%,-1.1,8.6%,-2.5,1.31µM*
COc1ccc(NC(=O)Nc2ccccc2F)c([N+](=O)[O-])c1,-4.6%,25.9*,?,69.5*,82.1%
CCOc1cc(CNC2CCCC2)c(Cl)cc1OCC(=O)Nc1ccccc1,0.3%,-3.8,18.1%,-14.5,10.4µM*
Cc1ccc(OCC(=O)Nc2nc(-c3ccccn3)cs2)c(C)c1,.,.,?,.,-18.3%
COc1ccc(C2/C=C\CN(C(=O)C3CCCC3)C(C)C(=O)N2Cc2ccc(F)cc2)cc1 (centres undefined),.,4.3,.,-1.7,.
COc1ccc(C(=O)Nc2cccc(C(=O)N/N=C/c3ccc(OC)cc3OC)c2)cc1,-10.0%,39.4*,?,47.0,139.9%
CCCCOC(=O)Nc1ccc(C(=O)OC)cc1,-60.1%,11.8,-2.7%,40.5,66.1%
CCC(=O)N(Cc1cc2cc(C)c(C)cc2[nH]c1=O)C1CCCCC1,-3.7%,-0.8,52.4%,-13.2,?
CCOC(=O)C1(CC2CC2)CCN(Cc2ccc(O)c(Cl)c2)CC1,.,-3.8,-11.1%,-14.4,4.15µM*
O=C(Nc1ccc2[nH]c(=S)sc2c1)Nc1ccccc1F,7.1%,70.0*,117.7%,69.8*,337.7%
Clc1cccc(C2CCN(Cc3nc(COc4ccccc4)no3)C2)c1 (centres undefined),-3.7%,1.8,?,13.0,-1.6%
COC(C(=O)Nc1ccnn1C1CCN(Cc2nccs2)CC1)c1ccccc1 (centres undefined),0.1%,1.8,-17.1%,9.6,21.8%
O=C1C(Cl)=C(Nc2ccc(O)cc2)C(=O)c2ccccc21,1.0%,22.7*,-15.4%,47.6*,?
O=C(Cn1c(O)c(/C=C2\C=Nc3ccc(Br)cc32)sc1=O)N1CCCC1,?,-1.4,11.7µM*,14.4,.
Cc1cccc(-c2nn(C(=S)Nc3ccccc3)cc2-c2ccnc3ccccc23)n1,.,14.3,.,2.1,.
CCCCOC(=O)Nc1cc(C(=O)OC)ccc1C(=O)OC,-13.0%,-2.3,?,-2.0,10.4µM*
CN(Cc1ccccn1)C(=O)CC1C(=O)NCCN1Cc1cccc(Oc2ccccc2)c1 (centres undefined),3.4%,-4.7,?,-6.1,-20.6%
CC(C)CCNC(=O)c1c(CSc2ccccc2)noc1C(=O)NCc1ccccc1,-10.5%,-4.2,13.1µM*,-8.0,?
SMILES,NS1 inh,CHX counter,Pf growth 96h,Shiga inhibitor,Pf growth 48h
CCC(C)Sc1cccc(-c2nc3ccc(Cl)cn3c2NCc2ccccc2)c1 (centres undefined),.,.,10.4µM*,.,9.28µM*
CCOC(=O)c1cnn(-c2ccccc2)c1-n1cccc1C(=O)C(=O)Nc1ccc(OC)cc1,-2.0%,-1.1,?,-12.7,5.3%
Cc1ccc(C(=O)CC(=O)c2cc(Cl)ccc2O)cc1,-135.4%,34.7*,.,121.4*,?
COC(=O)c1ccc(CSc2ncnc3c2nnn3-c2ccc(OC)cc2)o1,-4.6%,8.2,9.28µM*,-1.8,-0.4%
O=C(Nc1nc(-c2ccc(F)cc2)cs1)C1CCN(C(=O)c2ccc(F)cc2)CC1,.,.,6.57µM*,.,?
COc1cccc(/C=C/C(=O)OCC(=O)c2ccc(C)c(C)c2)c1OC,.,.,-21.7%,.,-23.8%
Cc1cc2nc(/C=C/c3nc4cc(C)c(C)cc4[nH]3)[nH]c2cc1C,-0.4%,4.2,0.329µM*,2.4,0.465µM*
CC(=O)Nc1ccc(NC(=O)Nc2ccccc2C)cc1,1.0%,17.1,26.1%,-2.0,58.5%
COc1ccc(-n2nc3c(N4CCC(C(=O)N5CCC(C)CC5)CC4)nnc(C)c3c2C)cc1,14.4%,-4.8,4.2%,-7.9,?
CCCCOC(=O)c1ccc(N)cc1,-9.5%,14.9*,38.6%,63.1*,60.3%
COC(=O)C(CCSC)NS(=O)(=O)c1ccccc1Br (centres undefined),.,-6.9,.,-3.0,.
Cc1nc(CN(C)C(=O)CC2C(=O)NCCN2Cc2ccc(-c3ccccc3)cc2)cs1 (centres undefined),-30.2%,18.2,-6.2%,25.6*,-12.2%
O=C(c1ccc(C#CC2(O)CCCCC2)cc1)N1CCOCC1,-0.7%,16.2,.,37.4,21.9%
Cc1cc2nc(CS)[nH]c2cc1C,6.2%,16.9*,?,60.3,?

# Compound activity (PubChem)
